{
  "source": "PubChem BioAssay AID504832",
  "about": "(National Center for Advancing Translational Sciences (NCATS), 2011)",
  "note": "Among all 310,000 compounds or so, about 18,000 (5.8%) were called active. Another 22% or so got no clear call; they are omitted. This is one part of a sample in which actives are shown more often than they occur. Unmarked numbers belong to inactive results. The call rests on the fitted dose curve; in most records, active means well fitted inhibition curve with a large enough effect; inconclusive means small, poorly fitted or top-dose-only effect, or another doubt; inactive means no such curve, though single readings can be large or run the other way. On the % scale 0 is the no-effect control and ±100 the full control effect; potency means the concentration at half of the fitted maximal effect.",
  "data": [
    {"assay": "Primary qHTS for delayed death inhibitors of the malarial parasite plastid, 48 hour incubation", "conditions": "P. falciparum luciferase growth in erythrocytes; series mostly up to 28.7 µM; activity change, negative = inhibition: at the top concentration", "in_short": "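Erythrocytes infected with P. falciparum carrying an integrated firefly luciferase reporter (2% hematocrit, 0.1% parasitemia final) were exposed to compounds in RPMI 1640 with 0.5% Albumax at 37 C, 5% CO2. Growth inhibition was scored as reduced luminescence.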", "values": [
      {"smiles": "NC(=O)c1cc(S(=O)(=O)NCCCc2ccco2)cs1", "activity change, negative = inhibition": "-26.8%"},
      {"smiles": "CC(=O)c1nc2ccccc2n1Cc1ccccc1", "activity change, negative = inhibition": "18.9% [at 0.00184 µM]"},
      {"smiles": "Cc1cc(Nc2ccc(Br)cc2F)n2ncnc2n1", "activity change, negative = inhibition": "21.5%"},
      {"smiles": "Cc1cc(O)c(C2(O)C(=O)Nc3ccccc32)cc1C", "note": "(stereo not given)", "activity change, negative = inhibition": "-8.28%"},
      {"smiles": "CCC1CCCCN1C(=S)Nc1ccc(S(=O)(=O)Nc2ncccn2)cc1", "note": "(stereo not given)", "activity change, negative = inhibition": "2.45%"},
      {"smiles": "Cc1cc(C)n2nc(C(=O)Nc3cccc(S(=O)(=O)N4CCOCC4)c3)nc2n1", "activity change, negative = inhibition": "11.9%"},
      {"smiles": "Cc1nonc1NC(=O)c1oc2ccccc2c1C", "Potency": "9.28 µM (active)"},
      {"smiles": "Cc1cccc(NS(=O)(=O)c2ccc(-c3cnc(C4CC4)o3)cc2)c1", "activity change, negative = inhibition": "-2.4%"},
      {"smiles": "COc1ccc(C)cc1N(C)C(=O)c1coc(=O)c2ccccc12", "activity change, negative = inhibition": "-11.7%"},
      {"smiles": "Cc1cc2c(cc1C)[n+](C)cn2CC(O)COCC1CC=CCC1", "note": "(stereo not given)", "Potency": "2.94 µM (active)"},
      {"smiles": "CC1(C)CC(=O)C=C(N2CCCC2)C1", "activity change, negative = inhibition": "-7.8%"},
      {"smiles": "CCCNC(=O)COc1coc(CN2CCN(Cc3ccccc3)CC2)cc1=O", "activity change, negative = inhibition": "6.97%"},
      {"smiles": "CC(C)Oc1ccc(CCc2nnc(SCC(=O)O)n2-c2ccccc2)cc1", "activity change, negative = inhibition": "1.18% [at 5.75 µM]"},
      {"smiles": "O=C(C1=C[C@H](c2ccc(C(F)(F)F)cc2)C[C@H](OCc2ccc(CO)cc2)O1)N1CCN(Cc2ccccc2)CC1", "Potency": "3.7 µM (active)"},
      {"smiles": "COc1cc(/C=N/N2CCN(c3ccccc3)CC2)ccc1OC(C)=O", "activity change, negative = inhibition": "-1.15%"},
      {"smiles": "COC(=O)c1ccc(C(=O)NC2CC(C)(C)Cc3c2cnn3-c2ccc(F)cc2)nc1", "note": "(stereo not given)", "activity change, negative = inhibition": "-23.5%"},
      {"smiles": "CN(Cc1c(F)cccc1Cl)S(=O)(=O)c1cccs1", "activity change, negative = inhibition": "24.5%"},
      {"smiles": "Cc1ccc(N2C(=O)C(Cc3ccccc3)NC2=S)cc1", "note": "(stereo not given)", "activity change, negative = inhibition": "-18.5%"},
      {"smiles": "CC(C)(C)N(Cc1ccccc1)C(=O)c1ccncc1", "activity change, negative = inhibition": "11.2%"},
      {"smiles": "CC(C)[C@@H](C(=O)O)N(Cc1cccc(CN([C@H](C(=O)O)C(C)C)S(C)(=O)=O)c1)S(C)(=O)=O", "activity change, negative = inhibition": "39.7%"},
      {"smiles": "CC1=C(C(N)=O)C(c2ccc(Br)cc2)n2ncnc2N1", "note": "(stereo not given)", "activity change, negative = inhibition": "5.11% [at 0.00184 µM]"},
      {"smiles": "CC(C)OC(=O)c1ccc(COc2ccc3ccc(=O)oc3c2)o1", "activity change, negative = inhibition": "22%"},
      {"smiles": "COc1ccccc1C(=O)N/C(=C/c1ccc2c(c1)OCO2)C(=O)Nc1cccc(C(=O)O)c1", "activity change, negative = inhibition": "26.2%"},
      {"smiles": "COc1ccc(C)cc1S(=O)(=O)N(CC(=O)Nc1cccc([N+](=O)[O-])c1)c1ccc(C)cc1", "Potency": "9.28 µM (active)"},
      {"smiles": "COc1cc(OC)c(S(=O)(=O)Nc2ccccc2C(=O)O)cc1S(=O)(=O)Nc1ccccc1C(=O)O", "activity change, negative = inhibition": "-2.89%"},
      {"smiles": "O=c1oc2c(CN3CCCCC3)c(O)ccc2c2c1CCCCC2", "Potency": "2.94 µM (active)"},
      {"smiles": "O=C(NCc1ccc2c(c1)OCO2)c1cc(F)c(F)cc1Cl", "activity change, negative = inhibition": "65.5%"},
      {"smiles": "Cc1ccc2nc(N3CCN(C(=O)c4ccco4)CC3)sc2c1", "activity change, negative = inhibition": "41%"},
      {"smiles": "Brc1ccc(Nc2c3c(nc4ncnn24)CCC3)cc1", "Potency": "0.586 µM (active)"},
      {"smiles": "CC1CC(=O)Nc2ccccc2N1S(=O)(=O)c1cccs1", "note": "(stereo not given)", "activity change, negative = inhibition": "23.3%"},
      {"smiles": "COc1ccc(C(=O)NCc2nnc(SCC(=O)Nc3cccc(OC)c3)o2)cc1", "activity change, negative = inhibition": "15.9%"},
      {"smiles": "Cc1nc(CN(C)C(=O)CC2C(=O)NCCN2Cc2ccc(F)cc2)cs1", "note": "(stereo not given)", "activity change, negative = inhibition": "6.05%"},
      {"smiles": "CC1CCCCC1NC(=O)CCS(=O)(=O)c1ccc2c(c1)NC(=O)CO2", "note": "(stereo not given)", "activity change, negative = inhibition": "9.15%"},
      {"smiles": "O=C(CN1CCCSc2ccccc21)N1CCN(S(=O)(=O)c2ccccc2)CC1", "activity change, negative = inhibition": "4.98%"},
      {"smiles": "Cc1ccc(OCC(=O)NCCCNC(=O)c2ccco2)cc1C", "activity change, negative = inhibition": "-9.91%"},
      {"smiles": "COc1ccc(C(=O)NCC(=O)N/N=C/c2ccc([N+](=O)[O-])o2)cc1OC", "Potency": "6.57 µM (active)"},
      {"smiles": "COc1cccc(-n2c(N)cc(=O)nc2SCC(=O)Nc2cc(C)on2)c1", "activity change, negative = inhibition": "-20%"},
      {"smiles": "C[C@H](NC(=O)C1CC(=O)N(c2ccc3c(c2)OCCO3)C1)C(=O)N1CCC(C(=O)O)CC1", "note": "(stereo not given in full)", "activity change, negative = inhibition": "-18.3%"},
      {"smiles": "COc1cc(/C=N/Nc2nc3ccccc3s2)ccc1O", "activity change, negative = inhibition": "60.1%"},
      {"smiles": "CCOC(CNC(=O)C1CCN(S(=O)(=O)c2ccc3nc4c(c(C(=O)O)c3c2)CC(C)CC4)CC1)OCC", "note": "(stereo not given)", "activity change, negative = inhibition": "8.14%"},
      {"smiles": "CCOC(=O)c1cccc(NC(=O)CN2C(=O)C3CC=CCC3C2=O)c1", "note": "(stereo not given)", "activity change, negative = inhibition": "0.828%"},
      {"smiles": "CC(OC(=O)c1ccccc1NCCO)C(=O)Nc1ccnn1C(C)C", "note": "(stereo not given)", "activity change, negative = inhibition": "-26.5%"},
      {"smiles": "O=C(CNCc1cccs1)Nc1cc(S(=O)(=O)N2CCCC2)ccc1Cl", "activity change, negative = inhibition": "-41.9%"},
      {"smiles": "NS(=O)(=O)c1ccc(CCNC(=O)COC(=O)COc2cccc(C(F)(F)F)c2)cc1", "activity change, negative = inhibition": "-11.2%"},
      {"smiles": "c1ccc2cc3c(NCCN4CCOCC4)ccnc3cc2c1", "Potency": "0.147 µM (active)"},
      {"smiles": "O=C(NCc1ccccc1)C(c1ccccc1)N(C(=O)c1csnn1)c1ccc(F)cc1", "note": "(stereo not given)", "activity change, negative = inhibition": "-14.5%"},
      {"smiles": "Cc1ccc(O)c(NC(=O)COc2cc(C)ccc2C)c1", "Potency": "2.94 µM (active)"},
      {"smiles": "O=C(CSc1nnnn1C1CCCC1)N1CCCCC1", "activity change, negative = inhibition": "98.1%"},
      {"smiles": "O=C(NNC(=O)c1ccc(-n2cncn2)c([N+](=O)[O-])c1)c1ccccc1", "activity change, negative = inhibition": "-10.8%"},
      {"smiles": "Cc1[nH][nH]c(=O)c1C(c1ccc2c(c1)OCO2)c1c(C)[nH][nH]c1=O", "activity change, negative = inhibition": "0.59%"},
      {"smiles": "C=CCC(NCc1ccco1)c1ccc(OC)cc1", "note": "(stereo not given)", "activity change, negative = inhibition": "-2.5%"},
      {"smiles": "CN1CCN(/N=C/c2c[nH]c3ccccc23)CC1", "activity change, negative = inhibition": "60.3%"},
      {"smiles": "COc1ccc(NC(=O)CNC(=O)Cc2ccccc2)cc1OC", "activity change, negative = inhibition": "27%"},
      {"smiles": "CCCn1nc(C(=O)Nc2ccc3nc(C)sc3c2)c2ccccc2c1=O", "activity change, negative = inhibition": "0.708%"},
      {"smiles": "Cc1c(Cc2ccccc2)c(=O)oc2cc(OCC(N)=O)ccc12", "Potency": "4.15 µM (active)"},
      {"smiles": "Cc1ccc(N(CC(=O)Nc2cc(C)cc(C)c2)S(=O)(=O)c2cccc3nonc23)cc1", "activity change, negative = inhibition": "-5.21%"},
      {"smiles": "COc1ccc(NC(=O)CN(C)C(=O)c2ccc(COc3ccccc3)o2)cc1", "activity change, negative = inhibition": "3.34%"},
      {"smiles": "O=C(O)c1cccnc1Sc1ncnc2sc3c(c12)CCC3", "activity change, negative = inhibition": "-7.35%"},
      {"smiles": "O=C(CN1CCN(S(=O)(=O)c2ccc(F)cc2)CC1)Nc1ccccc1F", "activity change, negative = inhibition": "-3.52%"},
      {"smiles": "Cc1cc(-c2nnc(SCC(=O)Nc3ccc(F)cc3)n2N)n[nH]1", "activity change, negative = inhibition": "-18.5%"},
      {"smiles": "COc1ccc(S(=O)(=O)N2CCN(C(C)C(=O)Nc3ccc(C(C)C)cc3)CC2)cc1", "note": "(stereo not given)", "Potency": "10.4 µM (active)"},
      {"smiles": "COc1ccc(S(=O)(=O)NCc2ccc(C(=O)N3CCC4(CC3)OCCO4)cc2)cc1", "activity change, negative = inhibition": "1.88%"},
      {"smiles": "CN(C(=O)COc1ccccc1)c1nnc(-c2ccncc2)s1", "activity change, negative = inhibition": "10.5%"},
      {"smiles": "Cc1ccccc1-n1c(SCC(=O)Nc2cccc3ccccc23)nc(O)cc1=O", "Potency": "13.1 µM (active)"},
      {"smiles": "Cc1cc(N2C(=O)C(O)=C(C(=O)c3ccc(C)o3)C2c2ccc(OCc3ccccc3)cc2)no1", "note": "(stereo not given)", "activity change, negative = inhibition": "5.29%"}
    ]}
  ]
}
